Rows were chosen to be rich in hits. Some 5.7% of all compounds tested hit in one or more screens of this group.
GLP-1R inv ag: inverse agonists of human GLP-1 receptor; P43220; HEK293 GLP-1R CRE-luciferase, luminescence, 24 h; GLP-1R form is constitutively active; Potency, µM (doses to about 38.3 µM), without a hit: at the top dose activity change, negative = inhibition, actives largely listed as inhibitors; actives 1.6% (n = 410,000); AID 624417; further: potency means the concentration at half of the fitted maximal effect; on the % scale 0 is the no-effect control and ±100 the full control effect; nearly all actives have a fitted effect of over 55% in size
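Seeding at 200 cells/uL, 12 h culture, 24 hr compound treatment, then luciferase reagent and a luminescence read; cells are HEK293 stably expressing a constitutively active GLP-1R plus cAMP-responsive luciferase.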
GLP1R cytotox: cytotoxicity in counter-screen for GLP-1R inverse agonists | actives 0.13% (n = 410,000) | HEK293 cAMP-luciferase reporter cells, luminescence, 24 h | Potency, µM (top dose mostly 38.3 µM), without a hit: at the highest dose activity change, negative = inhibition, most hits filed as inhibitors;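 further: loss of luciferase light is scored as toxicity; potency means the concentration at half of the fitted maximal effect; on the % scale 0 is the no-effect control and ±100 the full control effect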
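MLSMR compounds, 24 hr on cells at 37 deg C/5% CO2; luminescence after luciferase reagent (12 min RT). Inhibition counted as the undesired cytotoxic outcome.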
DRD3 antagonist: D3 dopamine receptor (human) antagonism | max response, negative = inhibition, % | P35462 | actives 2.5% (n = 360,000) | D3R cells, DiscoveRx beta-arrestin luminescence, antagonist mode; hits give low values; in the data active means max response below about -50%; inconclusive means no clear call, values can overlap the other calls; further: on the % scale 0 is the no-effect control and ±100 the full control effect
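Cells plated overnight at 1500 cells/well, then exposed to library compounds with dopamine controls for 90 minutes at 37 degrees C. DiscoveRx reagent added for 30–60 minutes at room temperature; luminescence read, quantitative HTS format.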
GLP1R ag: agonists of human GLP-1 receptor; P43220; actives 0.007% (n = 380,000); HEK293 GLP-1R CRE-luciferase, luminescence, 4-6 h; cells express a hypersensitive GLP-1R form; Potency, µM (highest dose often 45.6 µM), for the others: at the top dose activation, most hits filed as activators; further: potency means the concentration at half of the fitted maximal effect; % of control where 0% means no effect
ClpP mod: qHTS Assay for Activators of ClpP; AID 651965, 2013; Potency, µM (series often up to 57.5 µM), for the others: top-dose activity change, negative = active; actives 1.9% (n = 340,000); purified B. subtilis ClpP, FRET peptide cleavage, 20 min; active means well fitted falling curve with a large enough effect; inconclusive means small, poorly fitted or top-dose-only effect; inactive means no such curve, though single readings can be large or run the other way; further: potency means the concentration at half of the fitted maximal effect; the source files actives as falling curves though it sought activators and does not explain the sign; nearly all actives have a fitted effect of over 65% in size
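ClpP 10 microg/mL final, pH 8 Tris/KCl buffer with BSA, glycerol, Tween-20; compound pinned in; FRET-FV substrate; RT 20 min; Ex320/Em430; ΔFRET vs ADEP 5.8 microM, DMSO, no enzyme.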
D3 ag: activates the human D3 dopamine receptor; D3R DiscoveRx beta-arrestin cells, luminescence, 90 min; max activation, %; actives 0.58% (n = 410,000); AID 652048; P35462; in the data active means max activation above about 30%; further: 0% is about no effect
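Agonist mode: compounds and dopamine controls were applied to plated cells for 90 min at 37 degrees C after an overnight attachment at 1500 cells/well. Luminescent read-out followed 30 - 60 minutes at room temperature with DiscoveRx detection reagent.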
Starred values were filed as active, the others as inactive. Unless noted, the call rests on the fitted dose curve; in most records, active means well fitted curve in the direction sought with a large enough effect; inconclusive means small, poorly fitted or top-dose-only effect, or another doubt; inactive means no such curve, though single readings can be large; an effect the other way counts as inactive or inconclusive.

`Cc1ccc(S(=O)(=O)Nc2ccccc2-c2ccccc2NS(=O)(=O)c2ccc(C)cc2)cc1` gave GLP-1R inv ag inconclusive, GLP1R cytotox -30.1%, DRD3 antagonist 20.8, GLP1R ag -15.1%, ClpP mod 0.5% and D3 ag 7.0.
`Cc1ccc(CNC(=O)c2[nH]c(C(F)(F)F)nc2-c2ccccc2)cc1` gave GLP-1R inv ag inconclusive, GLP1R cytotox -13.5%, DRD3 antagonist -16.5, GLP1R ag -1.3%, ClpP mod -2.4% and D3 ag -11.6.
O=C(c1cccs1)N(Cc1ccco1)c1ccc(O)cc1 was read as ClpP mod -0.2%.
Screening Cc1nc2ccn(Cc3ccco3)c(=O)c2cc1C(=O)NCc1ccc(F)cc1 returned GLP-1R inv ag inconclusive, GLP1R cytotox -18.2%, ClpP mod 4.3% and D3 ag -17.2.
`O=C1CCN(CCc2ccccc2)CCN1[C@H](COc1ccccc1)Cc1ccccc1` gave GLP-1R inv ag 10µM*, GLP1R cytotox -17.3%, DRD3 antagonist -12.3, GLP1R ag -4.8%, ClpP mod 0.4% and D3 ag -40.6.
Screening Cc1ccc(-n2c(C)cc3c2CC(C)(C)CC3=O)cc1C returned GLP-1R inv ag inconclusive, GLP1R cytotox 2.5%, DRD3 antagonist -88.4*, GLP1R ag 7.8%, ClpP mod -5.0% and D3 ag -5.3.
For CC1=NN(C(=O)c2ccccc2Br)C(O)(c2ccc(Cl)cc2)C1 (configuration not stated) the results were GLP-1R inv ag 3.16µM*, GLP1R cytotox 4.0%, DRD3 antagonist 0.6, GLP1R ag 10.5%, ClpP mod 0.5% and D3 ag 9.6.
Screening COc1cc(/C=N/N=C2/C(=O)Nc3ccccc32)cc(OC)c1O returned GLP-1R inv ag 15.4%, GLP1R cytotox inconclusive, DRD3 antagonist -83.7*, GLP1R ag -0.1%, ClpP mod 0.9% and D3 ag -25.3.
CN1C[C@H](C(=O)N[C@]2(C)O[C@@]3(O)[C@@H]4CCCN4C(=O)[C@H](Cc4ccccc4)N3C2=O)CC2c3cccc4[nH]cc(c34)C[C@H]21 (some centres not stated) was read as GLP1R cytotox -14.7%, DRD3 antagonist -65.3*, ClpP mod -2.3% and D3 ag -38.9.
For CC1CCN(C(=O)CCC(=O)N2CC(C)Oc3ccccc32)CC1 (configuration not stated) the results were GLP-1R inv ag -29.6%, GLP1R cytotox -6.4%, DRD3 antagonist 1.7, GLP1R ag 7.9%, ClpP mod -0.3% and D3 ag 0.3.
For COc1cc(NCCCCC(C)N)c2nccc(C)c2c1 (configuration not stated) the results were GLP-1R inv ag inconclusive, GLP1R cytotox 1.2%, DRD3 antagonist 0.5, GLP1R ag -7.5%, ClpP mod -1.2% and D3 ag -0.4.
CCOC(=O)c1cnc(-n2nc(C)cc2C)nc1Nc1ccc(N(C)C)cc1 was read as GLP-1R inv ag 1.58µM*, GLP1R cytotox 1.12µM*, DRD3 antagonist inconclusive, GLP1R ag 5.5%, ClpP mod -0.4% and D3 ag 5.3.
For Cn1c(C(=O)NCCN2CCOCC2)cc2sccc21 the results were GLP-1R inv ag 6.8%, GLP1R cytotox 8.1%, DRD3 antagonist -62.5*, GLP1R ag 12.5%, ClpP mod -2.6% and D3 ag -27.7.
`CCOC(=O)c1cnc(-n2nc(C)cc2C)nc1Nc1ccc(C)cc1` gave GLP-1R inv ag inconclusive, GLP1R cytotox inconclusive, DRD3 antagonist 2.9, GLP1R ag 0.1%, ClpP mod -3.9% and D3 ag -2.4.
For CCC(CC)C(=O)Nc1c(C(=O)N2CCN(c3ccccc3F)CC2)oc2ccccc12 the results were GLP-1R inv ag inconclusive, GLP1R cytotox 2.4%, ClpP mod -12.2% and D3 ag -0.9.
COc1cccc2c(Cl)c(CC=C(Cl)Cl)c(C)nc12 was read as GLP-1R inv ag 22.4%, GLP1R cytotox 13.6%, DRD3 antagonist -16.8, GLP1R ag 18.8%, ClpP mod 10µM* and D3 ag 4.4.
Screening COc1ccccc1CNc1nc(NC(C)C)nc2cc(-c3ccccc3)sc12 returned GLP-1R inv ag inconclusive, GLP1R cytotox inconclusive, DRD3 antagonist -63.9*, GLP1R ag 4.4%, ClpP mod inconclusive and D3 ag -18.7.
`Fc1ccccc1N1CCN(Cc2cnc(Cl)s2)CC1` gave GLP-1R inv ag inconclusive, GLP1R cytotox 2.3%, DRD3 antagonist -20.6, GLP1R ag 7.5% and D3 ag 49.7*.
`O=C(Cc1c(O)c2ccccc2[nH]c1=O)NCc1ccccc1F` gave GLP-1R inv ag 8.2%, GLP1R cytotox 0.4%, DRD3 antagonist inconclusive, GLP1R ag -2.2%, ClpP mod 28.2µM* and D3 ag 0.2.
Screening O=C(c1cc(C2CCCCN2C(=O)CCCc2ccccc2)on1)N1CCOCC1 (configuration not stated) returned GLP-1R inv ag -15.2%, GLP1R cytotox 1.2%, DRD3 antagonist -51.2*, GLP1R ag 6.2%, ClpP mod 0.8% and D3 ag -7.3.
Screening CCOc1ccc(-c2cc(C(=O)Oc3ccc(C#N)cc3)no2)cc1 returned GLP-1R inv ag 3.5%, GLP1R cytotox 0.7%, ClpP mod -16.9% and D3 ag -40.6.
Screening CC(C)CC1N=C2c3ccccc3N=C(SCC(=O)NCCc3ccc(Cl)cc3)N2C1=O (configuration not stated) returned GLP-1R inv ag 18.4%, GLP1R cytotox 3.6%, ClpP mod inconclusive and D3 ag -3.9.
For CCN(CCNC(=O)c1ccc(CSc2nc3ccncc3[nH]2)cc1)c1ccccc1 the results were GLP-1R inv ag 1.7%, GLP1R cytotox -14.6%, DRD3 antagonist 6.2, GLP1R ag 5.2%, ClpP mod 1.2% and D3 ag 0.3.
`CC1CCCN(CCC(=O)Nc2ccccc2)C1` (configuration not stated) gave GLP-1R inv ag 20.9%, GLP1R cytotox 15.6%, DRD3 antagonist 9.0, GLP1R ag 5.3%, ClpP mod 3.3% and D3 ag -25.0.
`COc1cc(NC(=O)c2ccccc2Cl)c2ncccc2c1` gave GLP-1R inv ag inconclusive, GLP1R cytotox -7.6%, DRD3 antagonist 1.2, GLP1R ag 21.6%, ClpP mod -0.8% and D3 ag -10.1.
For Cc1cc2nc3c(=O)[nH]c(=O)nc-3n(C[C@H](O)[C@H](O)[C@H](O)COP(=O)(O)OP(=O)(O)OC[C@H]3O[C@@H](n4cnc5c(N)ncnc54)[C@H](O)[C@@H]3O)c2cc1C the results were GLP1R ag 12.8% and D3 ag -9.4.
